Measured values taken from PubChem BioAssay AID1259374 (The Scripps Research Institute Molecular Screening Center, 2018).
Out of some 650,000 compounds screened, about 5,900 (0.91%) were called active. Rule as the data show it: active = inhibition above about 50%; inactive = the rest. Only a selection was taken, and actives are over-represented in it overall.

molecular target: Microphthalmia-associated transcription factor (Homo sapiens) (UniProt O75030); assay: MITF inhibitors, primary screen, biochemical, AlphaScreen, human (AID 1259374); conditions: AlphaScreen MITF homodimerization, bead proximity signal; at 2.6 µM; stronger effect = higher value;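 also: 0% = vehicle wells with protein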
Sequence (O75030 whole entry, looked up): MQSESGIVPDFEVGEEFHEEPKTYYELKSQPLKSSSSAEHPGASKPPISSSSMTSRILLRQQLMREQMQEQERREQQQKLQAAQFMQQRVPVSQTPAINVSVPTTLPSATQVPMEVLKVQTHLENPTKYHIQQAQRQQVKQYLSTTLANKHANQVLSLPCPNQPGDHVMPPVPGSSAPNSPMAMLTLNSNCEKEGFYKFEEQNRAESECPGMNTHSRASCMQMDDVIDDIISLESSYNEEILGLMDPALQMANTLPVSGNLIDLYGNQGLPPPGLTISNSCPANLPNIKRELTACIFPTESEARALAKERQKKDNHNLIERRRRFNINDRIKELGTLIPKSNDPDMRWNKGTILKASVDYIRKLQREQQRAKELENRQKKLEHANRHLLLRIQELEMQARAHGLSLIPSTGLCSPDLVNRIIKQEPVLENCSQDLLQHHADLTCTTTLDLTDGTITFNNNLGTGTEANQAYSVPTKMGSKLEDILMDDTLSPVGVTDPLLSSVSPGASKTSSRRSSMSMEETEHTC

Structure (SMILES) | inhibition
O=C(NC1CSC/C1=N\Nc1cc([N+](=O)[O-])cc([N+](=O)[O-])c1)c1ccccc1 (stereo not drawn) | 18% (inactive)
O=C(Cc1ccc(F)cc1)Nc1cnn(-c2cccc(C(=O)Nc3ccc(N4CCOCC4)cc3)c2)c1 | -19.1% (inactive)
O=C(OCCN=C1NS(=O)(=O)c2ccccc21)c1ccc([N+](=O)[O-])cc1 | -14% (inactive)
O=[N+]([O-])c1cccc(C(c2nnnn2-c2cccc(Cl)c2)N2CCCCC2)c1 (stereo not drawn) | 7.91% (inactive)
CCc1ccc(OCCCCn2ccnc2)cc1 | 62.2% (active)
COc1cc(C=O)ccc1OCCCN1CCCCC1 | 34.3% (inactive)
Cc1cc(NC(=O)Cn2cnc3c2c(=O)n(C)c(=O)n3C)no1 | 18% (inactive)
COc1cccc(C2Nc3ccc(C(=O)O)cc3C3C=CCC32)c1OC (stereo not drawn) | 13.7% (inactive)
C=CCNC(=O)c1sc(=S)n2c1[nH]c(=O)c1ccc(C(=O)OC)cc12 | 1.34% (inactive)
C=CCc1ccc(OCCN2CC(C)OC(C)C2)c(OC)c1 (stereo not drawn) | 34.3% (inactive)
CC(NCCCN1CCOCC1)C(=O)Nc1ccccc1 (stereo not drawn) | 77.6% (active)
N#CCN1C(=O)C(=O)/C(=C(/O)c2ccccc2)C1c1ccccn1 (stereo not drawn) | 19.8% (inactive)
CCS(=O)(=O)N1CCC(N2CC(C)CC(C)C2)CC1 (stereo not drawn) | 31.2% (inactive)
CCOc1cc(/C=C2\NC(=S)NC2=O)cc(Br)c1OC | 19.5% (inactive)
CCOC(=O)C1=C(C)N=C2SCC(=O)N2C1c1cc(OC)c(OC)c(OC)c1 (stereo not drawn) | 15.1% (inactive)
CC(C)C(c1nnnn1C(C)C)N1CCN(c2ccccc2F)CC1 (stereo not drawn) | 7.59% (inactive)
C[C@@H](c1ccccc1)N1C(=O)[C@H]2[C@H]3[C@H](O)C=CC(=O)[C@@H]3CC[C@H]2C1=O | 17.6% (inactive)
CC(=O)N(C)c1ccc(NC(=O)COc2cc(C)ccc2C)cc1 | -10.1% (inactive)
CCN1C(=O)C(C)(C)COc2ccc(NC(=O)COc3ccc4ccccc4c3)cc21 | 8.12% (inactive)
CC1CCCCC1NC(=O)CSc1nnc(-c2ccncc2)n1CCCN(C)C (stereo not drawn) | 85.7% (active)
CC(C)NC(=O)NC(=O)COC(=O)c1ccc(Cl)c(S(N)(=O)=O)c1 | 0.26% (inactive)
COCc1nc2ccccc2n1CCc1noc(-c2ccco2)n1 | 82% (active)
CC(=O)c1cccc(N2C(=O)c3cccnc3C2=O)c1 | 50.6% (active)
N#C/C(=C\c1ccc(-c2ccc(S(N)(=O)=O)cc2)o1)C(N)=O | 3.71% (inactive)
O=CN1CCN(S(=O)(=O)c2ccccc2[N+](=O)[O-])CC1 | -7.16% (inactive)
COC(=O)c1sc(NC(=O)c2ccncc2)c(C#N)c1C | 22.1% (inactive)
O=C(N/N=C/c1ccc([N+](=O)[O-])cc1)c1cccc(I)c1 | 10.1% (inactive)
Cc1ccc(CN2CCN(Cc3ccncc3)CC2)cc1 | 77.5% (active)
